Hits are enriched below; roughly 10% of the tested compounds scored in any of these assays.
HP1b binding inh: inhibitors of HP1-beta chromodomain binding to methylated histone tails; P83916; AlphaScreen HP1-beta / biotin-H3K9me3 peptide binding; Potency, µM (highest dose often 114 µM), for inactives: top-dose activity change, negative = inhibition, usual class: inhibitors; 0.56% of 390,000 active; further: nearly all actives have a fitted effect of over 70% in size
Target sequence (P83916 whole entry, looked up): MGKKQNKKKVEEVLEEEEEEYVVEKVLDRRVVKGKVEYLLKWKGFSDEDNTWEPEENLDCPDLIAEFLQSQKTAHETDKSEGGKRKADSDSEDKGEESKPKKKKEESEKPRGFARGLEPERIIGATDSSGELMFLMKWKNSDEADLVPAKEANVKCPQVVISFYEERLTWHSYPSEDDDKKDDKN
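Compound inhibition of the preformed complex between 50 nM HP1-beta and 50 nM biotinylated H3K9me3 peptide was read by AlphaScreen. Buffer was PBS pH 7.4 with 0.01% Tween-20. Incubations ran 30 min at room temperature, with 10 ug/mL donor/acceptor beads.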
JMJD2A Tudor: blocks the human JMJD2A Tudor domain | 4.4% of 390,000 active | Potency, µM (series often up to 114 µM), without a hit: at the top dose activity change, negative = inhibition, usual class: inhibitors | O75164 | AlphaScreen JMJD2A-Tudor / H3K4me3 peptide binding | AID 504339; further: on the % scale 0 is the no-effect control and ±100 the full control effect; nearly all actives have a fitted effect of over 50% in size
BAZ2B block: blocks human BAZ2B. Q9UIF8. AlphaScreen BAZ2B-H3K14Ac peptide displacement. Potency, µM (series often up to 114 µM), for inactives: top-dose activity change, negative = inhibition, actives largely listed as inhibitors. 4.4% of 360,000 active; further: on the % scale 0 is the no-effect control and ±100 the full control effect; nearly all actives have a fitted effect of over 60% in size
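Inhibition is scored as reduced AlphaScreen emission. The BAZ2B/b-H3(5-23)K14Ac complex (50 nM each) in PBS pH 7.4, 0.01% Tween-20 meets compound (up to 110 uM) for 30 min at RT before bead addition.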
G9a inh: inhibitors of human histone lysine methyltransferase G9a | Q96KQ7 | G9a H3K9 monomethylation, AlphaScreen, 2 h | Potency, µM (titrated, usually from 102 µM), inactives show at the highest dose activity, negative = inhibition, actives largely listed as inhibitors | 8.8% of 350,000 active | AID 504332; further: on the % scale 0 is the no-effect control and ±100 the full control effect; nearly all actives have a fitted effect of over 75% in size
Target sequence (Q96KQ7 913-1193 limits assumed): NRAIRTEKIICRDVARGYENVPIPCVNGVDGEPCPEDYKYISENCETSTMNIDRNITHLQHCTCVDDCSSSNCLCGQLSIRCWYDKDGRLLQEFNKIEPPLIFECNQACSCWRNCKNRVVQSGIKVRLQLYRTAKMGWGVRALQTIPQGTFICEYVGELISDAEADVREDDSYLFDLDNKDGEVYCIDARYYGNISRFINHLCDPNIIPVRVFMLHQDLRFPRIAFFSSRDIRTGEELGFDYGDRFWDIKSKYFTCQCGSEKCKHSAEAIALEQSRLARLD
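Enzyme 20 nM + cpd, 15 min RT; add b-H3K9 pep 500 nM / SAM 20 uM; 2 h RT; anti-H3K9me1 Ab 0.5 ug/mL + SA donor / anti-rabbit acceptor beads 20 ug/mL each, 10 min; AlphaScreen read.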
L3MBTL1 inh: blocks human L3MBTL1; AlphaScreen L3MBTL1–H3K9me1 peptide binding; Potency, µM (titrated, usually from 57.1 µM), without a hit: top-dose activity, negative = inhibition, actives largely listed as inhibitors; 0.66% of 230,000 active; AID 485360; further: on the % scale 0 is the no-effect control and ±100 the full control effect; nearly all actives have a fitted effect of over 60% in size
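AlphaScreen assay: L3MBTL1 (50 nM final) was preincubated 30 min at room temperature with biotinylated H3(1-15)K9me1 peptide (75 nM final), then 30 min with library compounds; streptavidin donor and nickel chelate acceptor beads (10 ug/mL final) added, 30 min dark.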
GLS inh: inhibitors of human glutaminase (GLS). O94925. GLS enzymatic activity, qHTS titration. Potency, µM (titrated, usually from 45.5 µM), without a hit: at the highest dose activity change, negative = inhibition, actives largely listed as inhibitors. 0.21% of 410,000 active. AID 624170; further: on the % scale 0 is the no-effect control and ±100 the full control effect
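hKGA in 45 mM KH2PO4 pH 8.2, 0.02% Tween-20 with pin-transferred compounds; 1 mM L-glutamine (stock) plus glutamate oxidase/HRP/Amplex Red coupling added. Fluorescence read initially and after 30 min at RT.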
Active calls of the source: *; u = inconclusive; x = no result shown; ! = repeats disagree; [ ] = another dose, or the depositor's remark. The call rests on the fitted dose curve; in most records, active means well fitted curve in the direction sought with a large enough effect; inconclusive means small, poorly fitted or top-dose-only effect, or another doubt; inactive means no such curve, though single readings can be large; an effect the other way counts as inactive or inconclusive. Potency means the concentration at half of the fitted maximal effect.

SMILES	HP1b binding inh	JMJD2A Tudor	BAZ2B block	G9a inh	L3MBTL1 inh	GLS inh
CC(C)CC(NC(=O)/C(=C\c1ccco1)NC(=O)c1ccco1)C(=O)O (stereo unspecified)	51%	2%	-28%	32µM*	x	-18%
O=S(=O)(NCC(c1cccs1)S(=O)(=O)c1ccccc1)c1ccccc1 (stereo unspecified)	27%	-11%	-2%	6%[59 µM]	x	-8%
O=C(c1cnccn1)N1CCC2(CC1)CCN(c1cccc(-c3ccccc3)c1)CC2	x	x	x	-6%[12.7 µM]	x	x
CCC(Sc1nncn2c1cc1oc(C)cc12)C(=O)Nc1ccc(F)cc1 (stereo unspecified)	18%	-2%	-31%	u	x	-1%
Cc1cncn1CCc1nc2c3ccccc3nc(SCC(=O)Nc3ccc(F)cc3)n2n1	18%	-19%	-28%	2%[59 µM]	x	-4%
c1cn(CCCNC2=NCCCCC2)cn1	27%	-28%	50µM*	-2%	-7%	3%
O=C1C=CC(=O)N1c1ccc2ccccc2c1	u	18µM*	x	x	x	12%
CCNC(=O)c1nn(-c2ccccc2C)nc1CO	49%	-8%	-19%	7%[59 µM]	x	2%
Cc1nc(SCC(N)=O)c([N+](=O)[O-])[nH]1	15%	40µM*	-22%	-3%	-2%	-3%
CC(C)c1nc2sc3c(SCC(=O)NCc4ccco4)ncnc3c2c2c1CCC2	-5%	56µM*	56µM*	45µM*	u	-14%
Cc1ccc(NC(=O)c2ccc(Cl)c(N3C(=O)C=CC3=O)c2)cc1	u	7.9µM*	22µM*	-40%[0.501 µM]	-1%	-9%
O=C(CSc1nc(=O)[nH]c2c1CCC2)Nc1cc(C(F)(F)F)ccc1Cl	11%	-16%	-15%	-5%[59 µM]	x	6%
Cc1ccc(N2CCN(C(=O)c3cccs3)CC2)cc1C	5%	-31%	50µM*	-8%[0.501 µM]	1%[2.29 µM]	4%
O=C(Cc1cccs1)N(c1ccc(Br)cc1)C1C=CS(=O)(=O)C1 (stereo unspecified)	-5%	20µM*	-16%	3%	6%	0%
COc1cccc2[nH]c3c(N4CCN(Cc5ccc6c(c5)OCO6)CC4)ncnc3c12	x	x	35µM*	45µM*	7%	x
COc1ccc(/C=C/C(=O)OCc2cc(=O)n3c(n2)sc2ccccc23)cc1	43%	-8%	-1%	-14%	-4%	-1%
CCOC(=O)/C(=N/Nc1ccccc1OC)N1CCCc2ccccc21	41%	-3%	-16%	2.5µM*	-9%	38%
Cc1ccc2c(c1)c1c(n2CC(O)CN2CCC(C)CC2)CCCC1 (stereo unspecified)	-25%[57 µM]	40µM*	u	u	u	2%
CCCCOc1ccc(C(=O)Nc2ccc(CN3CCOCC3)cc2)cc1	30%	3%	6%	4%[59 µM]	3%	-4%
COc1ccc(C)cc1Nc1cc(C)nc(C)n1	58%	2%	-3%	5%[59 µM]	x	1%
COc1cccc(CNC(=O)c2ccc(N3CCOCC3)c([N+](=O)[O-])c2)c1	-2%	-13%	-23%	-7%	x	2%
CC(CCN1CCN(c2ccccn2)CC1)c1ccccc1 (stereo unspecified)	u	25µM*	u	28µM*	-6%	13%
Cc1cc(NS(=O)(=O)c2ccc(NC(=S)NC(=O)c3cccc(S(=O)(=O)N(C)C)c3)cc2)no1	0%	-9%	-18%	35µM*	-22%	8%
CCOc1ccccc1-n1nnc(-c2nc(-c3ccccc3C)no2)c1C	62%	13%	6%	5%[59 µM]	x	3%
COc1ccc(NC(=O)CSc2nc(-c3ccccc3)nc3cc(=O)[nH]n23)cc1	33%	-23%	-37%	17%[59 µM]	x	-12%
SMILES	HP1b binding inh	JMJD2A Tudor	BAZ2B block	G9a inh	L3MBTL1 inh	GLS inh
CCOC(=O)Cn1c2c(c(=N)c3c1CCC3)CCCC2	28%	7%	4%	23%	4%	-1%
CCOc1ccccc1NC(=O)CN1C(=O)CC(c2ccco2)Sc2ccccc21 (stereo unspecified)	-14%	u	u	-30%[59 µM]	x	5%
CCOC(=O)c1ccc(NC(=O)C(C)Sc2nc(=O)cc(N)n2CCc2ccccc2)cc1 (stereo unspecified)	2%	-27%	u	-33%[59 µM]	x	5%
COc1ccc(CNc2ccc(N3CCN(C(C)=O)CC3)cc2)cc1OC	30%	-17%	x	x	x	-4%
N#Cc1nc(N)nc(N2CCCCC2)n1	14%[57 µM]	-12%[57.1 µM]	x	x	x	x
COc1ccc(CNc2ccc3c(c2)ncn3C)cc1OC	36%	-25%	-22%	40µM*	3%	-16%
Cc1cncn1CCc1nc2c3ccccc3nc(SCC(=O)Nc3cccc(Cl)c3)n2n1	30%	u	11µM*!	14µM*	-19%	1%
O=C(CSc1ccc(-c2ccccn2)nn1)NCc1ccc(Cl)cc1	26%	u	14µM*	-1%	x	7%
COc1cccc(-c2nc(SCC(=O)Nc3ccc4c(c3)OCCO4)c(-c3ccccc3)[nH]2)c1	17%	u	-33%	u	x	-18%
O=C(Nc1ccc2c(c1)nc1n2CCN(C2CCCCC2)C1)c1ccco1	27%	-15%[11.4 µM]	-11%	-136%[59 µM]	x	2%
CCCc1cc(-c2[nH]ncc2-c2ccc3c(c2)OCCCO3)c(O)cc1O	-20%	40µM*	u	-19%[12.7 µM]	-24%	-6%
COc1ccc(OC)c(S(=O)(=O)N(C(C)=O)c2ccc3oc(=O)sc3c2)c1	62%	1%	-20%	35µM*	x	-9%
Cc1ccc(CN2CCSCC2)cc1	u	22µM*	u	x	4%	3%
CN(C)S(=O)(=O)c1cccc(C(=O)N(Cc2ccc(F)cc2)Cc2ccco2)c1	-4%	-36%	8%	6%[2.33 µM]	-7%	-12%
CCc1ccccc1NC(=O)Cn1nc2c3cc(F)ccc3n(Cc3cccc(C)c3)cc-2c1=O	14%	-6%	-11%	-10%[59 µM]	x	-1%
O=C(CCCn1c(=S)[nH]c2ccc(Br)cc2c1=O)NCC1CCCO1 (stereo unspecified)	57%	-22%	-33%	40µM*	-6%	6%
CCc1cc(=O)oc2c(C)c3c(cc12)CN(CCc1ccccc1OC)CO3	65%	-2%	-2%	9%[59 µM]	x	68%
CCN(CC)CCCNC(=O)CSc1nc(-c2ccc(OC)cc2)cc(C(F)(F)F)n1	5%	5%	3%	-14%[59 µM]	x	-4%
CCOc1ncccc1C(=O)OCC(=O)c1ccc(F)cc1	8%	20µM*	11%	33%	18%	-18%
COc1ccc(OCC(=O)N/N=C2\CCCCc3ccccc32)cc1	8%	14µM*	-31%	-7%	-2%[11.4 µM]	u
Cn1c(CN2CCN(CC#N)CC2)c(C#N)c2ccccc21	53%	-5%	0%	45µM*	x	-1%
CC(C)c1ccc2oc(=O)cc(CN3CCCCC3)c2c1	57%	12%	61%	71µM*	x	1%
CCCc1cc(=O)oc2c(CN3CCOCC3)c(O)ccc12	12%	-8%	2%[57.1 µM]	21%[59 µM]	1%	22%

Screening results: PubChem, National Center for Advancing Translational Sciences (NCATS)
